Source: PubChem BioAssay AID1159580 (chemical genetic matrix, 2015)
Screen size: about 5,500 compounds; about 2,000 (36%) were called active. About 18% were inconclusive and are not listed. Cut-off read from the data, not from the text of the source: active = normalized growth mostly below about 0.91 (no sharp cut-off); inconclusive = no clear call, values can overlap the other calls; inactive = mostly above about 0.92. Some of the results follow.

Assay: chemical genetic growth profiling, strain panel (AID 1159580);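 note: tested at 20 µM; growth read once vehicle control cultures reached saturation at 30 °C; 1 = growth at the plate median or of vehicle wells; lower values mean less growth of the strain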
Settings: S. cerevisiae deletion strains, growth OD

Measured: normalized growth

O=c1c2ccccc2nc2n1CCc1c-2[nH]c2ccccc12
inactive: locus YAL013W, strain DEP1, stronger effect = lower value 1.02 | locus YAL040C, strain CLN3, stronger effect = lower value 0.981 | locus YCL061C, strain MRC1 (second series), stronger effect = lower value 1.01 | locus YDR150W, strain NUM1, stronger effect = lower value 1.01 | locus YDR363W, strain ESC2, stronger effect = lower value 1.02 | locus YER002W, strain NOP16, stronger effect = lower value 0.996 | locus YGR078C, strain PAC10, stronger effect = lower value 1 | locus YJR075W, strain HOC1, stronger effect = lower value 1.02 | locus YMR263W, strain SAP30, stronger effect = lower value 1.01 | locus YMR307W, strain GAS1, stronger effect = lower value 0.999 | locus YNL128W, strain TEP1, stronger effect = lower value 0.964 | locus YNL153C, strain GIM3, stronger effect = lower value 0.928 | locus YNL175C, strain NOP13, stronger effect = lower value 0.945 | locus YNL197C, strain WHI3, stronger effect = lower value 0.97 | locus YNL224C, strain SQS1, stronger effect = lower value 0.982 | locus YNL322C, strain KRE1, stronger effect = lower value 1.02 | locus YOR083W, strain WHI5 (second series), stronger effect = lower value 0.906 | locus YPL055C, strain LGE1, stronger effect = lower value 1.02 | locus YPL241C, strain CIN2, stronger effect = lower value 1
